High-throughput results as filed in PubChem BioAssay.
TWEAK Fn14 block: blocks TWEAK-Fn14 interaction in a reporter cell assay. TWEAK-stimulated Fn14 reporter cells, luciferase luminescence, 8 h. inhibition, % at 10 µM. 360,000 compounds, 2% hits; in the data active means inhibition above about 50%
HIF-2a block: inhibitors of HIF-2a; 786-0 RCC cells HIF-2a reporter, luciferase luminescence, overnight; inhibition, % at 18.8 µM; 360,000 compounds, 0.72% hits;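 active means inhibition of the luminescence signal of 40% or more relative to plate controls, in a single-dose primary screen at 18.75 µM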
TROY signal inh: inhibitors of TROY-dependent NF-kB signaling. Q293 LMP1-TROYcd NF-kB luciferase reporter, 4 h. inhibition, % at 10 µM. 360,000 compounds, 0.98% hits;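 active means compounds whose plate-normalised and pattern-corrected inhibition of the luciferase reporter signal at the single screening dose is 50% or more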
CF NFkB block: blocks PAF-induced NF-kB reporter in cystic fibrosis cells; inhibition, % at 5 µM; 360,000 compounds, 0.86% hits; AID 588850; KKLEB NF-kB-GFP reporter, GFP fluorescence overnight;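 active means at least 50% inhibition at 5 µM, scaled per plate between neutral and stimulator controls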;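 further: PAF is a Pseudomonas aeruginosa culture filtrate used as stimulus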
Peg3 promoter: inhibitors of Peg3 promoter; HeLa PEG-Prom luciferase reporter, luminescence, overnight; inhibition, % at 20 µM; 360,000 compounds, 1.7% hits;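 active means inhibition of at least 50% at 20 µM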
KKLEB tox: reduces viability of KKLEB cystic fibrosis airway cells; KKLEB CF airway cells viability, ATPlite luminescence, overnight; stronger effect = lower value; cells stimulated with P. aeruginosa culture filtrate; activity change (cytotoxicity), % at 5 µM; 360,000 compounds, 0.36% hits;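 active means corrected activity change at or below -50% at 5 µM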
Each line names hits and unclear results; the compound was inactive in the other large screens; ! = a repeat was not active. Compounds with a hit are over-represented: about 4% of the library has one in this group of screens.

COc1ccc(-c2ccc3oc(-c4ccsc4)cc(=O)c3c2)cn1	TROY signal inh 63.3
c1ccc(COc2ncnc3c2ncn3CCCNCC(c2ccccc2)c2ccccc2)cc1	Peg3 promoter 100
CCN(CC)c1ccc(/C=C(/C#N)c2nc3ccccc3[nH]2)c(OC(C)C)c1	TWEAK Fn14 block 76.5, TROY signal inh 68.9
O=c1cccc2n1Cc1cc3ccccc3nc1-2	none
C[C@@H]1CN([C@H](C)CO)S(=O)(=O)c2ccc(C#Cc3ccccc3F)cc2O[C@H]1CN(C)C(=O)c1ccc2c(c1)OCO2	Peg3 promoter 56
Cc1n[nH]c(C)c1CCC(=O)N/N=C/c1cccs1	none
OCC1OC(n2cnc3c(NCc4ccco4)ncnc32)C(O)C1O (configuration not stated)	Peg3 promoter 87
O=C(COC(=O)C1CC1)Nc1c(Cl)cccc1C(F)(F)F	none
O=[N+]([O-])c1ccc(/C=N/Nc2nc(N3CCCCC3)nc(N3CCCCC3)n2)o1	none
Cc1ccc(NC(=O)C2C3C=CC4(O3)C2C(=O)N(CCN2CCOCC2)C4C(=O)NC2CCCCC2)cc1C (configuration not stated)	TWEAK Fn14 block 88
Cc1cccc(C(=O)Oc2ccc(/C=N/NC(=O)c3ccccc3O)cc2)c1	none
CC(C)n1cnc2c(Nc3cccc(Cl)c3)nc(NCCCO)nc21	none
OCCN1CCN(CC/C=C2/c3ccccc3Sc3ccc(Cl)cc32)CC1	Peg3 promoter 87.2
N#Cc1c(-c2ccccc2)nc(SCc2cccc(Cl)c2)[nH]c1=O	TROY signal inh 58
Cc1ccc(-n2ncc3c(N4CCCC(C)C4)ncnc32)c(C)c1 (configuration not stated)	none
CC(C)c1ccc2c(c1)CC[C@H]1[C@](C)(CN)CCC[C@]21C	Peg3 promoter 90!
O=C(/C=C/c1ccc(N2CCCCC2)c([N+](=O)[O-])c1)c1ccc(S(=O)(=O)N2CCCC2)cc1	Peg3 promoter 54.9
CC(C)(C)N=C1NC(=NC(C)(C)C)c2ccccc21	TWEAK Fn14 block 53
CCN1C(=O)/C(=C2\C=Cc3ccccc3N2CC)OC1=S	none
C=C(C)Cn1cnc2cc(C)c(C)cc21	TWEAK Fn14 block 86.0
Cc1c(Cl)cccc1NC(=S)NNc1ncc(C(F)(F)F)cc1Cl	Peg3 promoter 54
O=C1CSC(=S)N1/N=C/c1ccc(O)c(O)c1O	TWEAK Fn14 block 78
COc1cccc(C2CCCN2Cc2nc(CCC(C)C)no2)c1 (configuration not stated)	none
CCOC(=O)c1c(NC(=O)CSc2nnnn2-c2ccccc2)sc2c1CC(C)(C)NC2(C)C	Peg3 promoter 55
Cc1ccc(C(=O)NCCn2cc(SCC(=O)Nc3nnc(C)s3)c3ccccc32)cc1	TWEAK Fn14 block 91, TROY signal inh 77
Cc1cc(C(=O)COC(=O)c2cc(Cl)ccc2N)c(C)n1Cc1ccco1	none
Cc1ccc(C(=O)CC2(O)C(=O)N(CCc3ccccc3)c3ccc(Br)cc32)o1 (configuration not stated)	none
c1ccc(COc2ccc(OCCN3CCCC3)cc2)cc1	none
COc1ccc(NC(=O)Nc2cccc(F)c2)c(OC)c1	none
CC(C)C[C@H](NC(=O)c1nc[nH]c1C(=O)NCCCCCNC(=O)OC(C)(C)C)C(=O)OCc1ccccc1	none
O=C(CN1CCOCC1)Nc1nc(-c2ccc3c(c2)CCN3S(=O)(=O)c2ccccc2)cs1	TWEAK Fn14 block 53
Cc1c[n+](CC(=O)c2ccccc2)cs1	TWEAK Fn14 block 90.0
Cc1cccc(C(=O)Nc2ccc3c(c2)nc(C)n3C)c1	TWEAK Fn14 block 59
CCOC(=O)c1c(C)c(C(=O)Nc2cc(OC)ccc2OC)c(C)n1CC	Peg3 promoter 56.6
COc1cccc(C(=O)Nc2ccc3[nH]c(=O)[nH]c3c2)c1OC	none
COc1cc(Cl)c([C@@H]2C[C@H]3CN(c4ccccc4)C(=O)[C@]34CCCN24)cc1OC	none
O=C(Nc1ccn(CCCNCc2cccc3ccccc23)c(=O)n1)OCc1ccccc1	none
Cc1cccc(CCNc2nc3ccc(C)cc3n3cnnc23)c1	TWEAK Fn14 block 74, TROY signal inh 73
Cc1cc(C)c(S(=O)(=O)/N=C2\C=C(NS(=O)(=O)c3ccccc3)C(=O)c3ccccc32)c(C)c1	CF NFkB block 51
CC(C)CC(NC(N)=O)C(=O)NCc1ccccc1Cl (configuration not stated)	none
COc1ccc(-c2coc3c(C(=O)NCc4ccc(OC)c(OC)c4)cccc23)c(C)c1	TWEAK Fn14 block 63
COc1ccc(-c2ocnc2C(=O)NCc2nn(-c3ccccc3)nc2C)cc1	TWEAK Fn14 block 50
Cc1cc(N2C(=O)C=CC2=O)c([N+](=O)[O-])cc1C	HIF-2a block 50.5, CF NFkB block 65.5, Peg3 promoter 105.4
N#Cc1c2ccc([N+](=O)[O-])cc2[n+]([O-])n1-c1ccccc1	Peg3 promoter 100
Cc1ccc(S(=O)(=O)N(C)C)cc1NC(=O)COC(=O)C1CC(=O)N(c2ccc3c(c2)OCCO3)C1 (configuration not stated)	none
Cc1ccsc1CNc1ncnc2ccc(-c3c(C)noc3C)cc12	TWEAK Fn14 block 81
Cc1ccc2c(c1)S/C(=C/c1ccc[n+](C)c1)N2CCO	none
O=c1[nH]c(SCc2nc3c(cnn3-c3ccccc3)c(=O)[nH]2)nc2ccccc12	none
CCOc1ccc(-c2nnc(-c3ccccc3)o2)cc1	TWEAK Fn14 block 81.2
CC(NC(=O)COC(=O)/C(=C/c1cccs1)c1cccs1)c1ccccc1 (configuration not stated)	TWEAK Fn14 block 50
Cc1ccc(NC(=O)CN(C)C(=O)CSc2nc3ccccc3c(=O)n2Cc2ccco2)cc1	none
CC(C)(C)NC(=O)C(c1ccc(O)cc1)N(C(=O)CCC(=O)Nc1nccs1)c1ccccc1F (configuration not stated)	none
CCNc1cc(N2CCCC2)ccc1[N+](=O)[O-]	none
CCCn1c(NC(=O)c2ccccc2)nc2ccccc21	none
CC(C)Cn1c(N)c(C(=O)NCC2CCCO2)c2nc3ccccc3nc21 (configuration not stated)	TROY signal inh 50.7
CN(C)S(=O)(=O)N1CCC(Oc2ccc(C(=O)NC3Cc4ccccc4C3)cc2)CC1	TWEAK Fn14 block 52
CC(C)c1ccc(OCC(=O)NN2C(=O)c3ccccc3C2=O)c(Br)c1	TWEAK Fn14 block 68.7
